The record followed here is paper PMC12136788.

Residue numbers refer to the chain shown, from its start. Whole data set: some 24,000 sequences, median “enrichment r” near 0.99, cut for the highest 2% near 3.7. Many of the other results were omitted from the sample, so the highest values are more common in it than they were.

T1: UNK ZnF1-3 (human, UniProt Q9C0B0 31-174)
T1 sequence: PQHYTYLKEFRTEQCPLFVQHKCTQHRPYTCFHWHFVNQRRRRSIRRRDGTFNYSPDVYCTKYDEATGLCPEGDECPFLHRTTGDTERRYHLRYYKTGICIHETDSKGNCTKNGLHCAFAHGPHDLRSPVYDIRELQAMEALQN

B1: chr2:47387610:47387611:-_ENSG00000143933_ENST00000272298|hu_mus|FALSE|FALSE (ssRNA)
RNA: GGGAGUUCUACAGUCCGACGAUCUCCACGCAGAGUUACAGCUCCACACUUCAACAACAACAUGCUGACAGUUCCUAAAAGCUACUUUAAAAAAGGCAUAACCCAGAUGUUCCCUCAUUGGACCAACUCCAUCUAAGUUUAGAUCAACAGAGGAUUGAGCAUCA
B2: chr8:104447970:104447971:+_ENSG00000164934_ENST00000297579|hu_hu|hu_hu_hu_mus_False|88_98 (ssRNA)
RNA: GGGAGUUCUACAGUCCGACGAUCAUACACUUCCCUGCUUCGACUUUUGUCUACAGGAAAGAUUCUAAUAGACUUAUCAAAGCUGGCAGACACAAAUUCCUUCCCAGUGGGAGAGUAGUCCACAUCAAGUACUGCAGACACGUGCAACAGAGGAUUGAGCAUCA
B3: chr3:150289932:150289933:+_ENSG00000144895_ENST00000460851|hu_hu|hu_hu_hu_mus_False|28_58 (ssRNA)
RNA: GGGAGUUCUACAGUCCGACGAUCCUUGUAGUUUUUAACAUCCCAUACUUCCAUUUGUCCUCGAAGAUUUCCAAAUCCAGCUAAUACUAAUAUAUGUCCAUGAGGGCUAUAGUAGGCUGCGUUGCGAGGACCAGUCCCAAAGUCCAACAGAGGAUUGAGCAUCA
B4: chr13:51516861:51516862:+_ENSMUSG00000067586_ENSMUST00000087978|mus_mus|FALSE|FALSE (ssRNA)
RNA: GGGAGUUCUACAGUCCGACGAUCCUUGGUGACAUAGAGAAGGGCAAGGCCAAUGAUGGAGCAGAACUUCUUGGCAGUGACCUAUAUACACCAGGAGUGACAUGAGGGGAAGUCUUUAGUUAGUCAGACCAGGGUUACCUAAGGCAACAGAGGAUUGAGCAUCA
B5: chr19:5940991:5940992:-_ENSMUSG00000024833_ENSMUST00000025752|mus_hu|FALSE|FALSE (ssRNA)
RNA: GGGAGUUCUACAGUCCGACGAUCGUUCACACAGACACAGCCGAGGACAUCCUUCACGAAGUACCUCAGCUCUGACGGGAUGAUGAGGACAUCUGGGGUGACAGGCAGCUGUGCGUAAACAUAGAACGACUCAUAGUCAAUGGCCAACAGAGGAUUGAGCAUCA
B6: chr6:168291551:168291552:+_ENSG00000130396_ENST00000400822|hu_mus|motif|central (ssRNA)
RNA: GGGAGUUCUACAGUCCGACGAUCAUGUUUCUUCAUUUUCUUUGGGAUGUAGUCCGGUGGUCUCCUCUUCAACUGAAAGACGGAAAUCCCUUUGUCACUUGGCCAUUCCCUGAAGAUUUGUAAAGGACAUUCAUCAUCGUCAAGCAACAGAGGAUUGAGCAUCA
B7: chr16:50257146:50257147:+_ENSG00000121274_ENST00000436909|hu_mus|FALSE|FALSE (ssRNA)
RNA: GGGAGUUCUACAGUCCGACGAUCUAUCCGGAUGCCAGUCUUUAAGUAAUUGAAGUGCCGUCCAUAUAAUUCAAAAAACUCUAUUAAGAGAACACCAUAGUUUGUAUUGGGGAUGCAAGCAUCUUCCCUGGGAUGUAACUGAAGCAACAGAGGAUUGAGCAUCA
B8: chr1:39494447:39494448:+_ENSG00000168653_ENST00000372967|hu_mus|hu_hu_hu_mus_False|18_18 (ssRNA)
RNA: GGGAGUUCUACAGUCCGACGAUCGCACCGAGCGGCGUUCUUAUAGGGCUGUUCUGCGCUUAGGAACAUAAAGUGCCGGUCCAGGCUGAUGCCCAGCUUUUUCUGUAUGUCAAGGAAAGGCAUGGCCCUGCAGUGCCCUUGUCACAACAGAGGAUUGAGCAUCA
B9: chrX:140365796:140365797:-_ENSMUSG00000031285_ENSMUST00000033642|mus_mus|mus_mus_mus_hu_False|8_58 (ssRNA)
RNA: GGGAGUUCUACAGUCCGACGAUCCUUCUCAUUACUCAGUGCCUGCAAGGUUCUGGUUCGGUAGAAGCUACAGUGGGCACUAUGAGUGGGGCUAGGCAACCCAUUCAUCCGGGAGCCUCGCAUGUUCCUAGAUGCUUUAUCUCUCAACAGAGGAUUGAGCAUCA
B10: chr3:10015032:10015033:+_ENSMUSG00000027533_ENSMUST00000029046|mus_mus|mus_mus_mus_hu_True|1_38 (ssRNA)
RNA: GGGAGUUCUACAGUCCGACGAUCGUUUUUACCAUCACAAGUGAUGAUACAAUCUGGCUUGGCCAUUGCGCCCAUUUUUCGCAAAGCUAUUCCCACUCCUAGCUCUUUCAUGUAUUCAUCAAAGCCUUUGCUGUCCAUCAGGCGCAACAGAGGAUUGAGCAUCA
B11: chr4:6320793:6320794:+_ENSMUSG00000028249_ENSMUST00000103008|mus_mus|FALSE|FALSE (ssRNA)
RNA: GGGAGUUCUACAGUCCGACGAUCAGUAGGCAUGAUUGUGAUGGUAACCACAGUCCCAGCUGUUGACAGUAUAUCUGCAAUCUGAGCAUCCUUCAAGCCAAUGACGUUCUGUCCGUUGAUCUCACAGAUGUGGUGAUCAGUGAGCAACAGAGGAUUGAGCAUCA
B12: chr3:142455598:142455599:-_ENSMUSG00000004591_ENSMUST00000043812|mus_mus|FALSE|FALSE (ssRNA)
RNA: GGGAGUUCUACAGUCCGACGAUCGUAGAGCAUUUGAUCAAAUUAUUUGUGAGACUUUUGAGGUACAGCUUUAGUGUUAUAAUAACUUUUUAUAAAAUAUAGACUGUUUUAUCAAAAAUAUUUAUACAUUCUGUUACAAUAUAUCAACAGAGGAUUGAGCAUCA
B13: chr2:202488911:202488912:-_ENSG00000155755_ENST00000286196|hu_hu|FALSE|FALSE (ssRNA)
RNA: GGGAGUUCUACAGUCCGACGAUCUUUUAACAUUUUUCAUAAUAUUGAGAGAUGUUUCAGUAUUAUAUAAUCAAAAAAUCUAUUACAAAUACACAUGUAUACAUCUUAUAAAAAUACAUUUAAAAACAAAAAUGGGACAAAUACCAACAGAGGAUUGAGCAUCA
B14: chr7:135612270:135612271:-_ENSG00000105887_ENST00000393085|hu_mus|hu_hu_hu_mus_False|8_18 (ssRNA)
RNA: GGGAGUUCUACAGUCCGACGAUCGUUUUUUUCUGAGAUGUUAAAUAGUACUUCAGUGGAAAACAAAACUUAACCUUUUAUUAAUGCGUGUUGUACCAAAAGCAGACAUUUUAGCUUGCUUCCUUUACUCAAAAUAUCAUUAAGCAACAGAGGAUUGAGCAUCA
B15: chr20:57609950:57609951:-_ENSG00000101166_ENST00000355937|hu_hu|FALSE|FALSE (ssRNA)
RNA: GGGAGUUCUACAGUCCGACGAUCUGUUUUGAUCAAGUCACAUAGCCUUACACCAACUUAUCAAAAAAAAAAAAAAAAAAACUACCCAAAAUAUAGUUGUAUUUUUAAAAUAACAAAUAAAUAUAUAGUCAGUUUGGAGAGACCCAACAGAGGAUUGAGCAUCA
B16: chr2:174291214:174291215:-_ENSMUSG00000016257_ENSMUST00000016401|mus_hu|motif|central (ssRNA)
RNA: GGGAGUUCUACAGUCCGACGAUCUUGAUCAAGUCACAUAGCCUUACACCAACUUAUCAAAAAAAAAAAAAAAAAAACGGCCCAAAAUAUAGUUGUAUUUUUAAAAUAACAAAUAAAUAUAUAGUCAGUUUGGAGAGACCUGGACAACAGAGGAUUGAGCAUCA
B17: chr2:174291214:174291215:-_ENSMUSG00000016257_ENSMUST00000016401|mus_hu|FALSE|FALSE (ssRNA)
RNA: B16 RNA with G78U, G79A
B18: chr22:42024162:42024163:+_ENSG00000196419_ENST00000405878|hu_hu|FALSE|FALSE (ssRNA)
RNA: GGGAGUUCUACAGUCCGACGAUCCUCAUCUUCACUCUGAGAUUCAAACAUAGCCUUGGAGGCAUCAACCAAAAAAAUCAAACUAUCUCUUCCUGAAUAUUUAUAGUCUCCACUUGCUUCAAGGUUCUCUUCUUGUUCUUCCUCCAACAGAGGAUUGAGCAUCA

For the assay, the target named is T1, UNK ZnF1-3. The assay is described as follows: nsRBNS (natural sequence RNA bind-n-seq); RBNS binding buffer (assumed for nsRBNS): 25 mM Tris pH 7.5, 150 mM KCl, 3 mM MgCl2, 0.01% Triton X-100, 500 ug/ml BSA, 20 U/ml SUPERase-In, 4 C; UNK is unkempt and MSI1 is Musashi-1; names of the RNAs are library labels; protein concentration not given here; high values mean tight binding.
As to B1, the binding signal was found to be 1.21 enrichment R.
The result for B2 reads 0.947 enrichment R; that for B3, 1.1 enrichment R; that for B4, 1.32 enrichment R.
The result for B5 reads 1.51 enrichment R; that for B6, 0.653 enrichment R; that for B7, 1.63 enrichment R.
Take B8: the binding signal was 0.805 enrichment R.
B9 came in with a binding signal of 0.475 enrichment R.
For the molecule B10, the binding signal is 0.702 enrichment R.
In turn, B11 came in with a binding signal of 0.725 enrichment R.
Molecule B12 had a binding signal of 0.537 enrichment R.
B13 registered a binding signal of 1.78 enrichment R.
The molecule B14 gave a binding signal of 0.545 enrichment R.
Molecule B15 showed a binding signal of 5.71 enrichment R.
For the molecule B16, the binding signal was determined as 8.06 enrichment R.
Take B17: the binding signal is 7.95 enrichment R.
In the case of B18, the binding signal was 1.1 enrichment R.
